Measurements reported in PubChem BioAssay (Tox21).
Records with an inconclusive call do not appear. The source made the active and inactive calls. Unless noted, calls come from the whole dose curve; as a rule, active = well fitted curve in the direction sought with a large enough effect in the repeat runs; inconclusive = weak or mixed curves; inactive = no such curve, though single readings can be large; an effect the other way counts as inactive or inconclusive.

Key:
[1] = qHTS assay to identify small molecule antagonists of the estrogen related receptor (ERR) signaling pathway from Tox21 library - cell viability counter screen (AID 1224834); note: nearly all actives have a fitted effect of over 30% in size
How it was run: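 Counter screen run in ERR cells (2,000 cells/well): cells pre-incubated 6 h, then treated with compounds for 17.5 h at 37 C. Fluorescence was read 30 min after CellTiter-Fluor addition.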

[2] = target: Luciferin 4-monooxygenase (Photinus pyralis) (UniProt P08659); assay: qHTS assay to identify small molecule inhibitors of firefly luciferase (AID 1224835); note: nearly all actives have a fitted effect of over 25% in size
How it was run: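 Biochemical qHTS: compounds run as interplate titrations against purified firefly enzyme, with D-luciferin and ATP each at its KM concentration. Light output recorded by CCD imaging.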

[3] = qHTS assay to identify small molecule agonists of the constitutive androstane receptor (CAR) signaling pathway - cell viability counter screen (AID 1224836); note: nearly all actives have a fitted effect of over 45% in size
How it was run: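 23 h treatment, 37 C, 5% CO2. Cell line: HepG2 stably expressing hCAR with a CYP2B6-2.2kb construct. Co-treatment: PK11195, 0.75 uM final. Read-out: CellTiter-Fluor fluorescence intensity.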

[4] = qHTS assay to identify small molecule antagonists of the constitutive androstane receptor (CAR) signaling pathway - cell viability counter screen (AID 1224837); note: nearly all actives have a fitted effect of over 45% in size
How it was run: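 CITCO at 50 nM final was added alongside compounds (15 concentrations) to double-stable hCAR/CYP2B6-2.2kb HepG2 cells. Following 23 hr at 37 C, cell viability was quantified by CellTiter-Fluor fluorescence intensity.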

[5] = target: Nuclear receptor subfamily 1 group I member 3 (Homo sapiens) (UniProt Q14994); assay: qHTS assay to identify small molecule agonists of the constitutive androstane receptor (CAR) signaling pathway (AID 1224839);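 note: HepG2 cells stably carrying human CAR and a CYP2B6 luciferase reporter; nearly all actives have a fitted effect of over 15% in size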
How it was run: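 Compounds tested at 15 concentrations on HepG2 cells stably harbouring hCAR and CYP2B6-2.2kb reporter constructs, co-treated with PK11195 (0.75 uM final), 24 h at 37 C; luminescent reporter signal quantified.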

[6] = qHTS assay to identify small molecule antagonists of the estrogen related receptor signaling pathway with the pleiotropic PPARgamma coactivator (PGC) from Tox21 10K library - cell viability counter screen (AID 1224840; active = well fitted cell-killing curve with a large enough effect in the repeat runs, not every such curve was filed as active; note: nearly all actives have a fitted effect of over 40% in size)
How it was run: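 Readout: fluorescence intensity from CellTiter-Fluor after 30 min at 37 C/5% CO2. Preceded by 17.5 h treatment of PGC/ERR cells with DMSO-dissolved compounds, added 6 h post-seeding.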

[7] = qHTS assay to identify small molecule agonists of the hypoxia (HIF-1) signaling pathway - cell viability counter screen (AID 1224844; calls by dose curve; note: nearly all actives have a fitted effect of over 50% in size)
How it was run: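 In this counter screen, HRE-bla ME-180 cell viability after 17 hrs of compound exposure at 37C was read by CellTiter-Glo luminescence, multiplexed with the beta-lactamase reporter measurement.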

[8] = qHTS assay to identify small molecule agonists of H2AX (AID 1224845; active = well fitted activation curve with a large enough effect in the signal ratio in the repeat runs, not every such curve was filed as active; the % refers to the signal ratio)
How it was run: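 Wild-type CHO-K1 cells, plated overnight, exposed 3hr at 37C to 15 concentrations (0.76% DMSO final). Lysed, then HTRF anti-pH2AX (S139) cryptate and anti-H2AX-d2 antibodies, 24 hr room temperature; 665/620 nm emission read.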

[9] = qHTS assay to identify small molecule agonists of H2AX - cell viability counter screen (AID 1224847; calls by dose curve; note: top concentration of the series differs between compounds; nearly all actives have a fitted effect of over 30% in size)
How it was run: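 Compounds tested at 15 concentrations were incubated 3 hr at 37C with wild-type CHO-K1 cells; cellular ATP-based luminescence (CellTiter-Glo) indicated viability.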

[10] = qHTS RealTime-Glo MT Cell Viability Assay in HepG2 cells - 24 hour (AID 1224867); note: nearly all actives have a fitted effect of over 50% in size
How it was run: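 Compound treatment began 5 h after plating HepG2 cells (600/well) with NanoLuc luciferase and prosubstrate. Plates stayed at 37 C for 40 h; luminescence was captured at six time points, 0 h through 40 h.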

[11] = qHTS RealTime-Glo MT Cell Viability Assay in HEK293 cells - 32 hour (AID 1224868); note: top concentration of the series differs between compounds; nearly all actives have a fitted effect of over 50% in size
How it was run: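 Quantitative high-throughput screen of the Tox21 10K library in HEK293: cells and RealTime-Glo reagents plated together, compound added at 5 h, luminescence monitored through 40 h at 37 C.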

[12] = A CellTox Green Cytotoxicity Assay to monitor cytotoxicity in HEK293 cells - 0 hour (AID 1224869); note: nearly all actives have a fitted effect of over 50% in size
How it was run: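 Real-time, in one plate: 600 HEK293 cells/well with dead-cell DNA dye, pinned compound after 5 h, 37 C incubation over 40 h; viable cells give no appreciable fluorescence.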

[13] = qHTS RealTime-Glo MT Cell Viability Assay in HepG2 cells - 40 hour (AID 1224870); note: nearly all actives have a fitted effect of over 50% in size
How it was run: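 HepG2 cells (600/well) mixed with RealTime-Glo MT reagent, settled 5 h at 37 C/5% CO2 before compound addition. Nonlytic NanoLuc luminescence from viable-cell prosubstrate reduction read repeatedly during 40 h treatment at 37 C.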

[14] = target: Thyrotropin receptor (Homo sapiens) (UniProt P16473); assay: qHTS assay to identify small molecule agonists of the thyroid stimulating hormone receptor (TSHR) signaling pathway (AID 1224843; calls by dose curve; note: nearly all actives have a fitted effect of over 45% in size)
How it was run: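 HEK293/TSHR, 800 cells/well; cpd 30 min RT; add cAMP-d2 + anti-cAMP-cryptate, 1 h RT; fluorescence read on plate reader. 15-pt titration, n=3.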

[15] = qHTS assay to identify small molecule agonists of the hypoxia (HIF-1) signaling pathway (AID 1224846; active = well fitted activation curve with a large enough effect in the signal ratio in the repeat runs, not every such curve was filed as active; the % refers to the signal ratio)
How it was run: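 ME-180 HRE-bla reporter cells; compounds in DMSO, 17 h at 37C; read-out beta-lactamase via CCF4-AM FRET.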

[16] = qHTS assay to identify small molecule antagonists of the estrogen related receptor signaling pathway with the pleiotropic PPARgamma coactivator (PGC) from Tox21 10K library (AID 1224841; call rule not given here)
How it was run: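 One-Glo luminescence, measured after half an hour at room temperature, quantified reporter output of PGC/ERR cells. These had been plated at 2,000 per well, incubated 6 h, dosed with compounds in DMSO, then kept 18 h at 37 C.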

[17] = qHTS assay to identify small molecule agonists of the estrogen related receptor signaling pathway with the pleiotropic PPARgamma coactivator (PGC) from Tox21 10K library (AID 1224842); note: nearly all actives have a fitted effect of over 15% in size
How it was run: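 PGC/ERR reporter cell line, 2,000 cells per well, incubated 6 h at 37 C before 23 nL compound in DMSO was added. After 18 h at 37 C, One-Glo luminescence read following 30 min at room temperature.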

[18] = qHTS assay to identify small molecule antagonists of the estrogen related receptor (ERR) signaling pathway from Tox21 library (AID 1224848); note: nearly all actives have a fitted effect of over 50% in size
How it was run: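 Compounds dissolved in DMSO are pin-transferred onto ERR reporter cells (2,000 per well) that have settled for 6 h at 37 C. Plates then incubate 18 h at 37 C before ONE-Glo luciferase reagent and a luminescence read 30 min later.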

[19] = qHTS assay to identify small molecule agonists of the estrogen related receptor (ERR) signaling pathway from Tox21 library (AID 1224849; calls by dose curve; note: nearly all actives have a fitted effect of over 15% in size); conditions: ERR reporter cell line, ONE-Glo luciferase, 18 h; at 92.4 µM (top of the series) unless noted
How it was run: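 Luciferase activity in ERR pathway reporter cells served as the agonist readout; exposure lasted 18 h at 37 C, with ONE-Glo detection after 30 min at room temperature.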
% is set by controls: 0 for no effect and ±100 for the full control effect.

Chain of Nuclear receptor subfamily 1 group I member 3 (Homo sapiens) (Q14994 whole entry, looked up): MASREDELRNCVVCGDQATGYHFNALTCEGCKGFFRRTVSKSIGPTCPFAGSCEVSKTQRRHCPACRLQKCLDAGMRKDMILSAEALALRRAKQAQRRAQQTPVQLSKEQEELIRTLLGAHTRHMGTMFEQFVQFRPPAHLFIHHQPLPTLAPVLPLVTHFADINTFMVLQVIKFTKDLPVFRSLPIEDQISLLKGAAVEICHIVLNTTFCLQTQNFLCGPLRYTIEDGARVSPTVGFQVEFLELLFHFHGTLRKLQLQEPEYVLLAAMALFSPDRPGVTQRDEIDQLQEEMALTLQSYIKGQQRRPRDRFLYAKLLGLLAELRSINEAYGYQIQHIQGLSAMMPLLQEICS
Chain of Thyrotropin receptor (Homo sapiens) (P16473 whole entry, looked up): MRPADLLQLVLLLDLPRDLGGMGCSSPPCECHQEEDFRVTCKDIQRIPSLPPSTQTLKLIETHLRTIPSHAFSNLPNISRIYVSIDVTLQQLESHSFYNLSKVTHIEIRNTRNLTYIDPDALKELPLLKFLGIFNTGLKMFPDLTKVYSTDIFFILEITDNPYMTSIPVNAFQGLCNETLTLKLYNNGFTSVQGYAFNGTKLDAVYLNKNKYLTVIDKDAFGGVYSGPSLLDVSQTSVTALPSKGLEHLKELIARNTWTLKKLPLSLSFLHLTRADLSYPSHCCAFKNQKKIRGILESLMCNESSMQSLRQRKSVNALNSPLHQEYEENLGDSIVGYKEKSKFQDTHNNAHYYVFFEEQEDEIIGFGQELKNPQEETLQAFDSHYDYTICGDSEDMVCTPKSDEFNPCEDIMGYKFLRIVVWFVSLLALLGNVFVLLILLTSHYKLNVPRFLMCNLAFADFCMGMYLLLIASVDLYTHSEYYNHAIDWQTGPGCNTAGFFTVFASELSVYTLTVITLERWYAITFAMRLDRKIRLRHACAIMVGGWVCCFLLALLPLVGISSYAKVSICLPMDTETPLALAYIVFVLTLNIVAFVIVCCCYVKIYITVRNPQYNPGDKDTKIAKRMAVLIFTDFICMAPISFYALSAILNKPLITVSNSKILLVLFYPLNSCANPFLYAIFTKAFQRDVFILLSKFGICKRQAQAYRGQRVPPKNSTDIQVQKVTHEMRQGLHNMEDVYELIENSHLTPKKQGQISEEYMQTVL
Chain of Luciferin 4-monooxygenase (Photinus pyralis) (P08659 whole entry, looked up): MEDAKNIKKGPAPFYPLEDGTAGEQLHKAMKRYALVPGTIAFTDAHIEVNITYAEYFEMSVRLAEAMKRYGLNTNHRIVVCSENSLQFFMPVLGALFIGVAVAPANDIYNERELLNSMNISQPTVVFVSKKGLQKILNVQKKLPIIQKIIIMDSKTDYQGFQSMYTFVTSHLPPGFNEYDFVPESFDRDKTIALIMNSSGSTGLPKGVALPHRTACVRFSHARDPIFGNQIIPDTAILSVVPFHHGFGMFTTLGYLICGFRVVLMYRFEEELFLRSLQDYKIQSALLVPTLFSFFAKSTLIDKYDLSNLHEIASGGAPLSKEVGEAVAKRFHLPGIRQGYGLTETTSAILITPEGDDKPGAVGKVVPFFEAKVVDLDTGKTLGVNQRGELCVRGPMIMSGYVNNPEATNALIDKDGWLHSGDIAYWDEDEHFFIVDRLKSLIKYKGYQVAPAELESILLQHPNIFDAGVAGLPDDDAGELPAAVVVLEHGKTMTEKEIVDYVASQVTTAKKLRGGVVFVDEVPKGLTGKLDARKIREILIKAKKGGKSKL

CCN(CC)C(=O)c1ccc(O)c(OC)c1
inactive: Potency [1] | Potency [2] | outcome [3] | outcome [4] | Potency [5] | outcome [6] | Potency [7] | outcome [8] | Potency [9] | outcome [10] | Potency [11] | Potency [12] | Potency [13]

COc1ccc(NC(C)=O)cc1
inactive: Potency [1] | Potency [2] | outcome [3] | outcome [4] | outcome [6] | outcome [14] | Potency [7] | outcome [8] | outcome [15] | Potency [9] | Potency [11] | Potency [12] | Potency [13]

CN(C)CCn1nnnc1SCC1=C(C(=O)O)N2C(=O)[C@@H](NC(=O)Cc3csc(N)n3)[C@H]2SC1
inactive: Potency [1] | Potency [2] | outcome [3] | outcome [4] | Potency [5] | outcome [6] | outcome [14] | Potency [7] | Potency [9] | outcome [10] | Potency [11] | Potency [12]

NC(=O)CCCCC1CCSS1 (centres undefined)
inactive: Potency [1] | Potency [2] | outcome [3] | outcome [4] | Potency [5] | outcome [6] | outcome [14] | Potency [7] | outcome [8] | outcome [15] | Potency [9] | outcome [10] | Potency [11] | Potency [12] | Potency [13]

C=CC(=O)OCCCCCC
inactive: Potency [1] | Potency [2] | outcome [3] | outcome [4] | outcome [6] | outcome [14] | Potency [7] | outcome [8] | outcome [15] | Potency [9] | outcome [10] | Potency [11] | Potency [12] | Potency [13]

Nc1ncnc2c1ncn2Cc1c(F)cccc1Cl
inactive: Potency [1] | Potency [2] | outcome [3] | outcome [4] | outcome [6] | Potency [16] | Potency [17] | outcome [14] | outcome [8] | outcome [15] | Potency [9] | Potency [18] | activity change, positive = activation [19] 0.331% [at 42.5 µM] | outcome [10] | Potency [11] | Potency [12]

NC(=O)c1c(Cl)cccc1Cl
inactive: Potency [1] | Potency [2] | outcome [3] | outcome [4] | Potency [5] | outcome [6] | Potency [16] | Potency [17] | outcome [14] | outcome [8] | outcome [15] | Potency [9] | Potency [18] | activity change, positive = activation [19] -1.3% | outcome [10] | Potency [11] | Potency [12]

NC1CCN(c2cccc(Cl)n2)CC1
inactive: Potency [1] | Potency [2] | outcome [3] | outcome [4] | Potency [5] | outcome [6] | outcome [8] | Potency [9] | Potency [11] | Potency [12] | Potency [13]

CC(=O)O[C@H](CC(=O)[O-])C[N+](C)(C)C
inactive: Potency [1] | Potency [2] | outcome [3] | outcome [4] | outcome [6] | Potency [16] | Potency [17] | outcome [14] | Potency [7] | outcome [8] | outcome [15] | Potency [9] | Potency [18] | activity change, positive = activation [19] -2.17% | outcome [10] | Potency [11] | Potency [12] | Potency [13]

CCCCCCCCCCC1CO1 (centres undefined)
inactive: Potency [1] | Potency [2] | outcome [3] | outcome [4] | Potency [5] | outcome [6] | outcome [14] | Potency [7] | outcome [8] | outcome [15] | Potency [9] | Potency [11] | Potency [12]

CO[Si](CCCNCCC[Si](OC)(OC)OC)(OC)OC
inactive: Potency [1] | Potency [2] | outcome [3] | outcome [4] | Potency [5] | outcome [6] | outcome [14] | Potency [9] | Potency [11] | Potency [12] | Potency [13]

Nc1nc(F)nc2c1ncn2[C@@H]1O[C@H](CO)[C@@H](O)[C@@H]1O
inactive: Potency [1] | Potency [2] | outcome [3] | outcome [4] | Potency [5] | outcome [6] | outcome [14] | outcome [8] | outcome [15] | Potency [9] | outcome [10] | Potency [11] | Potency [12] | Potency [13]

C=C(C)[C@@H]1CCC2=CC(=O)C[C@@H](C)[C@]2(C)C1
inactive: Potency [1] | Potency [2] | outcome [3] | outcome [4] | outcome [6] | Potency [16] | Potency [17] | outcome [14] | outcome [8] | outcome [15] | Potency [18] | activity change, positive = activation [19] -3.73% | outcome [10] | Potency [11] | Potency [12]

CN(C)N=Nc1ccccc1
inactive: Potency [1] | Potency [2] | outcome [3] | outcome [4] | outcome [6] | Potency [16] | Potency [17] | outcome [14] | Potency [7] | outcome [15] | Potency [9] | Potency [18] | activity change, positive = activation [19] 9.49% | outcome [10] | Potency [11] | Potency [12] | Potency [13]
